For four compounds, growth results are on record in PubChem BioAssay (NCI).

What all share (test): NCI-60 one-dose screen, 48 h (100 = growth as untreated, 0 = no growth, -100 = all killed)
What all share (conditions): 10 µM

For experiment [1], the system named is NCI-H23 lung.
For experiment [2], the system named is NCI-H226 lung.
Experiment [3] relates to NCI-H322M lung.
Experiment [4] relates to NCI-H460 lung.
Experiment [5] has as its system NCI-H522 lung.
For experiment [6], the system named is A549/ATCC NSCLC.
The subject of experiment [7] is 786-0 renal.
The test system of experiment [8] is COLO 205 colon.
For experiment [9], the system named is DU-145 prostate.
Experiment [10] relates to K-562 leukemia.
Experiment [11] concerns MALME-3M melanoma.
Experiment [12] has as its system MDA-MB-231 breast.
Experiment [13] relates to RXF 393 renal.
Experiment [14] concerns SF-268 CNS.
The test system of experiment [15] is SF-295 CNS.
In experiment [16] the test system is SF-539 CNS.
The test system of experiment [17] is UACC-257 melanoma.
Experiment [18] relates to M14 melanoma.
Experiment [19] concerns HCT-15 colon.

The panel holds about 83,000 compounds, 20% with a hit somewhere; the sample as a whole holds those more often.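 Plates (96-well) were seeded with cells, treated with compound at one concentration, and incubated for 48 hours before percent growth was determined.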 A number with no mark means an inactive call. Calls of active or inactive are those of the source. The calls were made as follows: active = growth percent below 10; inactive = the rest.

In the case of `CN(C)N=Nc1nn(C(=O)Nc2ccc(Cc3ccccc3)cc2)c2ccccc12`, the growth in experiment [1] was 61%; in [2], 69.2%; in experiment [3], 81.3%; in [4], 11.4%; in experiment [5], 42.3%; in experiment [6], 31.5%. Also, the growth in experiment [7] is 49.9%; in experiment [8], -53.4% (active); in experiment [9] it was 60.8%; in experiment [10], 18.4%; in experiment [11], 53.8%; in experiment [12], 58.2%. The growth was 94.8% in experiment [13]; 63.5% in [14]; 9.64% (active) in experiment [15]; 4.93% (active) in [16]; 29.3% in [17]; 20.4% in experiment [18]. The growth in [19] was 36.2%.

For `Clc1cccc(-c2nc(-c3cccs3)no2)c1`, the growth in experiment [1] is 92.8%; in experiment [2], 100%; in [3], 114%; in experiment [4] it was 110%; in experiment [5], 92%; in experiment [6] it was 94.1%. For the same compound, the growth in experiment [7] is 99.6%; in experiment [8], 114%; in [9], 120%; in experiment [10] it was 102%; in experiment [12] it was 81.4%; in [13] it was 113%. Besides, the growth in [14] is 106%; in [15], 92.2%; in [16], 92.6%; in experiment [17], 110%; in experiment [18], 105%; in experiment [19], 47.4%.

Consider `O=C(CCCCCCC(=O)Nc1cccnc1)NO`, for which the growth in experiment [1] was 57.9%; in experiment [2], 86.5%; in experiment [3] it was 27.7%; in experiment [4], 39.9%; in experiment [5], -12.8% (active); in experiment [6], 66.2%. For the same compound, the growth in experiment [7] was 70.4%; in experiment [8], 113%; in experiment [9] it was 40.1%; in experiment [10] it was 5.89% (active); in [11], -23.1% (active); in [12], 66.4%. The growth was 17.6% in experiment [13]; 41.5% in experiment [14]; 73.6% in [15]; 50% in [16]; 78.4% in experiment [17]; 29.6% in [18]. The growth in [19] was 93.1%.

Regarding `Cc1nc2ccccc2c(N)c1-c1cc(C)c2c(C)nc3ccccc3c2n1`, the growth in experiment [1] is 44.8%; in [2], 98.8%; in experiment [3] it was 10.7%; in [4], -75.8% (active); in experiment [5], 68.6%; in experiment [6] it was -75.4% (active). The growth in [7] is -89.2% (active); in experiment [8], -91% (active); in experiment [9], -82.4% (active); in experiment [10], -36.1% (active); in [11] it was 95.3%; in experiment [12] it was -80.2% (active). Further, the growth in [13] is -80.3% (active); in [14], -67.5% (active); in experiment [15] it was 85.2%; in experiment [16], -71.9% (active); in [17], 105%; in experiment [18], 39.3%. Further, the growth in [19] was -90% (active).
